High-throughput results (PubChem BioAssay)
In the library only some 8.1% were active in any assay of this set; here they are far more common.
KB-V1 cytotox: qHTS assay for MDR1-selective chemotherapeutics: Primary screen using the drug-selected MDR subline cells KB-V1 | Potency, µM (doses to about 46.1 µM), actives largely listed as cytotoxic | hit rate 3.4% among 400,000 | KB-V1 MDR cells viability, CellTiter-Glo, 72 h; also: % is scaled to controls: 0 for no effect and ±100 for the full control effect; nearly all actives have a fitted effect of over 60% in size
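KB-V1 cells (P-gp-expressing MDR subline of KB-3-1) in phenol-red-free DMEM with 10% FBS were exposed to library compounds over a concentration series for 72 h at 37 degrees C. Viability read by CellTiter-Glo luminescence; concentration-effect curves fitted after normalization.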
ELG1 DNA repair: qHTS screen for small molecules that inhibit ELG1-dependent DNA repair in human embryonic kidney (HEK293T) cells expressing luciferase-tagged ELG1 | HEK293T ELG1-luciferase reporter, luminescence, 16 h; DNA damage induced by 5-fluorouridine | Potency, µM (doses to about 46.1 µM), for inactives: at the top dose activity change, negative = inhibition, usual class: inhibitors | hit rate 2.3% among 330,000 | AID 504467, 2011; also: % is scaled to controls: 0 for no effect and ±100 for the full control effect; nearly all actives have a fitted effect of over 55% in size
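DMSO vehicle served as the neutral condition. Each well held 2,000 cells given 5-fluorouridine plus compound; after 16 hr at 37 °C/5% CO2, ONE-Glo was added and luciferase measured 30 min later.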
SW480 rereplic: A quantitative high throughput screen for small molecules that induce DNA re-replication in SW480 colon adenocarcinoma cells; SW480 DNA re-replication, Hoechst DNA content imaging, 48 h; Potency, µM (doses to about 46.1 µM), inactives show at the highest dose re-replication activation, hits mostly activators; hit rate 1.8% among 340,000; also: % of control where 0% means no effect; nearly all actives have a fitted effect of over 55% in size
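Cells (250 per well) received 23 nL compound or DMSO by pin tool and were kept 48 hr at 37 C, 5% CO2. Nuclei were then stained with Hoechst for 40 min and scanned for DNA content.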
MCF10A rerep: A quantitative high throughput screen for small molecules that induce DNA re-replication in MCF 10a normal breast cells; hit rate 2.9% among 350,000; MCF 10A DNA re-replication, Hoechst nuclear intensity, 48 h; Potency, µM (series often up to 46.1 µM), for the others: top-dose activity, positive = re-replication, most hits filed as activators; AID 624296, 2012; also: % of control where 0% means no effect; nearly all actives have a fitted effect of over 50% in size
KB-3-1 tox: qHTS assay for MDR1-selective chemotherapeutics: Primary screen using the parental adenocarcinoma cell KB-3-1 | KB-3-1 viability, CellTiter-Glo ATP luminescence, 72 h | Potency, µM (top dose mostly 46.1 µM), most hits filed as cytotoxic | hit rate 1.4% among 400,000 | AID 1347075, 2019; also: % is scaled to controls: 0 for no effect and ±100 for the full control effect; nearly all actives have a fitted effect of over 60% in size
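Parental KB-3-1 adenocarcinoma cells in phenol-red-free DMEM with 10% FBS were pin-treated with compounds at several concentrations, incubated 72 h at 37 °C, and viability read by CellTiter-Glo luminescence; concentration-effect curves were fitted after normalization.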
Active calls of the source: *; ! = not active in a repeat; [ ] = another dose, or the depositor's remark. Calls follow the shape of the dose curve; as a rule, active = well fitted curve in the direction sought with a large enough effect; inconclusive = small, poorly fitted or top-dose-only effect, or another doubt; inactive = no such curve, though single readings can be large; an effect the other way counts as inactive or inconclusive. Potency is read from the fitted curve at half-maximal effect.

Screening CCOC(=O)c1cc(C)sc1NC(=O)C(c1ccccc1)c1ccccc1 returned KB-V1 cytotox inactive, ELG1 DNA repair 8%, SW480 rereplic 0%, MCF10A rerep 26µM* and KB-3-1 tox inactive.
For COCCNc1ncnc2c1[nH]c1ccccc12 the results were KB-V1 cytotox inactive, ELG1 DNA repair 15µM*, SW480 rereplic -16%, MCF10A rerep 6% and KB-3-1 tox inactive.
For COc1cccc(-c2ccc3c(N)c(C(=O)Nc4ccccc4C)sc3n2)c1 the results were KB-V1 cytotox inactive and KB-3-1 tox inactive.
For Cc1cc(C)cc(N(CCC(=O)O)S(=O)(=O)c2ccc3ccccc3c2)c1 the results were KB-V1 cytotox inactive, ELG1 DNA repair -16%, SW480 rereplic inconclusive, MCF10A rerep 8.2µM* and KB-3-1 tox inactive.
Cc1ccc(S(=O)(=O)N2CCOCC2)cc1NC(=O)C1=NN(c2ccccc2)C(=O)CC1 was read as KB-V1 cytotox inactive, ELG1 DNA repair 4%, SW480 rereplic -8%, MCF10A rerep -8% and KB-3-1 tox inactive.
For Cc1ccc(CC(=O)NCc2ccc(Cl)cc2)cc1 the results were KB-V1 cytotox inconclusive, ELG1 DNA repair -5%, SW480 rereplic 0.92µM*, MCF10A rerep 7.3µM* and KB-3-1 tox inactive.
Screening CCOC(=O)c1ccc(NC(=O)c2c(NCc3sccc3C)sc3c2CCCCC3)cc1 returned KB-V1 cytotox inactive and KB-3-1 tox inactive.
Screening COc1ccc2nc(N=Nc3ccc(N(C)C)cc3)sc2c1 returned KB-V1 cytotox inconclusive, ELG1 DNA repair inconclusive, SW480 rereplic 2%, MCF10A rerep -1% and KB-3-1 tox 13µM*.
For CC1(c2nnnn2Cc2ccccc2)CCC(=O)N1Cc1ccco1 (stereo not drawn) the results were KB-V1 cytotox inactive and KB-3-1 tox inactive.
Cc1cc(O)ccc1Nc1cc(-c2cccc(N)c2)ncn1 was read as KB-V1 cytotox inactive and KB-3-1 tox inactive.
`COc1ccc(CN2C(=O)C(C)Nc3ncnc(N4CCN(c5ccccn5)CC4)c32)cc1` (stereo not drawn) gave KB-V1 cytotox inactive, ELG1 DNA repair 5%, SW480 rereplic 2%, MCF10A rerep 2% and KB-3-1 tox inactive.
`COc1cc(NC(=O)c2ccc(S(=O)(=O)N(C)c3ccccc3)cc2)cc(OC)c1` gave KB-V1 cytotox inconclusive, ELG1 DNA repair 23µM*, SW480 rereplic -32%, MCF10A rerep 2% and KB-3-1 tox inactive.
O=C(NCc1ccc2c(c1)OCO2)c1nc(S(=O)(=O)Cc2ccccc2)ncc1Cl was read as KB-V1 cytotox inconclusive, ELG1 DNA repair -12%, SW480 rereplic inconclusive, MCF10A rerep inconclusive and KB-3-1 tox 21µM*.
Screening COc1ccc(C(C(=O)NCC2CCCO2)N(Cc2ccco2)C(=O)c2snc(C(N)=O)c2N)cc1OC (stereo not drawn) returned KB-V1 cytotox inactive, ELG1 DNA repair -28%, SW480 rereplic 3%, MCF10A rerep -1% and KB-3-1 tox inactive.
CC(=O)N(C(C)=O)c1nc(-c2ccccc2)cn1/N=C/c1ccccc1 was read as KB-V1 cytotox inconclusive, ELG1 DNA repair inconclusive, SW480 rereplic -3%, MCF10A rerep 12µM* and KB-3-1 tox inconclusive.
`COc1ccc(CCN2CC(C#N)=C3c4cc(OC)c(OC)cc4CCN3C2)cc1OC` gave KB-V1 cytotox inactive, ELG1 DNA repair 21µM*, SW480 rereplic 3%, MCF10A rerep 23% and KB-3-1 tox inactive.
Screening CC(C)NC(=O)C1CCC(Cn2c(=O)c3sccc3n(CC(=O)N3CCCC3)c2=O)CC1 (stereo not drawn) returned KB-V1 cytotox inactive and KB-3-1 tox inactive.
`C/C(=N\NC(=O)Cc1ccc(Cl)cc1)c1ccc(F)cc1` gave KB-V1 cytotox inactive, ELG1 DNA repair -9%, SW480 rereplic 0%, MCF10A rerep 0% and KB-3-1 tox inactive.
`O=C(Nc1ccc(OCc2cc(=O)n3c4c(sc3n2)CCCC4)cc1)c1cccc(F)c1` gave KB-V1 cytotox inconclusive and KB-3-1 tox inactive.
Screening CCC1OC(C)Cc2[nH][nH]c(=O)c21 (stereo not drawn) returned KB-V1 cytotox inactive and KB-3-1 tox inactive.
O=C(Nc1cc(Cl)cc(Cl)c1)c1cnn2c1NC(=C1CC1)C=C2C(F)F was read as KB-V1 cytotox inactive and KB-3-1 tox inactive.
`CCOC(=O)C1CCCN(C(=O)c2cc(COc3ccc(C)nc3)on2)C1` (stereo not drawn) gave KB-V1 cytotox 16µM*, ELG1 DNA repair inconclusive, SW480 rereplic inconclusive, MCF10A rerep -1% and KB-3-1 tox inactive.
For COc1cc(Cn2c(N)c(C#N)c3nc4ccccc4nc32)cc(OC)c1 the results were KB-V1 cytotox inactive, ELG1 DNA repair inconclusive, SW480 rereplic 8.2µM*, MCF10A rerep 4.6µM* and KB-3-1 tox inactive.
For O=C(NCc1cccs1)C1CCN(c2nc3ccccc3o2)CC1 the results were KB-V1 cytotox inactive, ELG1 DNA repair -3%, SW480 rereplic -3%, MCF10A rerep -1% and KB-3-1 tox inactive.
Screening CCNC(=S)NNC(=O)c1cc(-c2ccc(OC)cc2)nc2ccccc12 returned KB-V1 cytotox 9.2µM*, ELG1 DNA repair inconclusive, MCF10A rerep 14% and KB-3-1 tox inconclusive.
For COC(=O)c1c(C)n(-c2ccccc2)c2ccc(O)cc12 the results were KB-V1 cytotox 21µM*, ELG1 DNA repair inconclusive, SW480 rereplic inconclusive, MCF10A rerep inconclusive and KB-3-1 tox inconclusive.
Cc1nc(-c2ccccc2)sc1CCNS(=O)(=O)c1ccc(Br)cc1 was read as KB-V1 cytotox 21µM* and KB-3-1 tox inconclusive.
COc1ccc(C(=O)N/N=C/c2ccc(OC)c(OS(=O)(=O)c3ccccc3)c2)cc1 was read as KB-V1 cytotox inconclusive, ELG1 DNA repair inconclusive, SW480 rereplic 9%, MCF10A rerep 28% and KB-3-1 tox inactive.
Screening COc1ccc(OC)c(NC(=O)C(=O)c2cn(CC(=O)N3CCCC3)c3ccccc23)c1 returned ELG1 DNA repair 12µM*, SW480 rereplic 3% and MCF10A rerep 5%.
